Experimental data published in PubChem BioAssay (EPA / NIEHS).
Active and inactive are the calls of the source. The calls were made as follows: active = hit-call score of the fitted dose curve at least 0.9, where 1 is the maximum; inactive = score below 0.9.

What was measured:
Settings in all cases: mRNA level, 48 h; actives raise or lower the signal
[1] = read-out: NAD(P)H dehydrogenase [quinone] 1 (NQO1), NQO1 (gene 1728); experiment: LTEA_HepaRG_NQO1: Life Technologies and Expression Analysis (LTEA) Assay for NAD(P)H dehydrogenase [quinone] 1 (NQO1) using HepaRG (AID 2283526)
Outline: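 Human HepaRG hepatic cells received chemicals for 48 h in serum-free induction medium with 0.5% DMSO, up to 100 uM. Expression was assessed by TaqMan qRT-PCR against housekeeping controls and fitted bidirectionally against DMSO.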

[2] = read-out: Nuclear factor erythroid 2-related factor 2 (Homo sapiens) (UniProt Q16236); experiment: LTEA_HepaRG_NFE2L2: Life Technologies and Expression Analysis (LTEA) Assay for Nuclear factor erythroid 2-related factor 2 (NFE2L2) Transcription Factor using HepaRG (AID 2283527);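 also: TaqMan qRT-PCR transcript level normalised to ACTB GAPDH and POLR2A housekeeping genes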
Outline: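 Transcript level of NFE2L2 is the read-out, measured by microfluidic TaqMan qRT-PCR and normalized to three housekeeping genes. Human HepaRG cultures received test chemical for 48 h at up to 100 uM in half-log steps. Gain or loss of signal is fitted relative to 0.5% DMSO.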

[3] = read-out: succinate dehydrogenase complex iron sulfur subunit B (SDHB), SDHB (gene 6390); experiment: LTEA_HepaRG_SDHB: Life Technologies and Expression Analysis (LTEA) Assay for succinate dehydrogenase complex iron sulfur subunit B (SDHB) using HepaRG (AID 2283528)
Outline: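 HepaRG, 48 h exposure, 8-pt half-log series from 100 uM in 0.5% DMSO, duplicates. Readout: SDHB mRNA by Fluidigm qRT-PCR vs housekeeping genes; bidirectional fit relative to DMSO.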

[4] = read-out: Signal transducer and activator of transcription 3 (Homo sapiens) (UniProt P40763); experiment: LTEA_HepaRG_STAT3: Life Technologies and Expression Analysis (LTEA) Assay for Signal transducer and activator of transcription (STAT3) using HepaRG (AID 2283529)
Outline: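 Read-out is STAT3 mRNA level by qRT-PCR, normalized to three housekeeping genes, in human HepaRG liver cells treated for 48 h. Concentrations ran from 100 uM downward in half-log steps; curves were fitted for gain or loss relative to 0.5% DMSO.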

[5] = read-out: solute carrier (SLCO1B1), SLCO1B1 (gene 10599); experiment: LTEA_HepaRG_SLCO1B1: Life Technologies and Expression Analysis (LTEA) Assay for solute carrier (SLCO1B1) using HepaRG (AID 2283530)
Experimental: LTEA_HepaRG is a cell based, multiplexed-readout assay that uses HepaRG, a human liver cell line, with measurements taken at 48 hours after chemical dosing on a 96-well plate.LTEA_HepaRG_SLCO1B1 is one of 102 assay component(s) measured in the LTEA HepaRG cell culture assay. It is a marker of NR mediated transport.Data from the assay component LTEA_HepaRG_SLCO1B1 was analyzed into 1 endpoint. This assay endpoint, LTEA_HepaRG_SLCO1B1, was analyzed with bidirectional fitting relative to DMSO as the negative control and baseline of activity. Using a type of inducible reporter, measures of mRNA induction for gain or loss-of-signal activity can be used to understand regulation of transcription factor activity. To generalize the intended target to other relatable targets, this assay endpoint is annotated to the transporter intended target family, where the subfamily is organic anion transporter.
A total of 1060 chemcials from the ToxCast library were tested in eight-point concentration-response experiments. Cell culture and cytotoxicity assays were conducted at Thermo Fisher Scientific's Custom Services facility (Madison, WI). A single lot of human HepaRG cells (Thermo Fisher Scientific, Frederick, MD) was used for the cell culture experiments. 96-well format collagen type I coated plates of human HepaRG cells were prepared using established methods. Briefly, cryopreserved HepaRG cells were thawed, plated at a density of approximately 100,000 cells/well in HepaRG Thaw, Plate, and General Purpose media (HPRG770, Thermo Fisher Scientific), and incubated for 48 hours. […] Fluidigm's 96.96 Dynamic ArrayTM (Fluidigm, Amsterdam, the Netherlands) technology was used for gene expression analyses by quantitative reverse transcription polymerase chain reaction (qRT-PCR, performed by Quintiles/Expression Analysis, Durham, NC)89. […]

[6] = read-out: sulfotransferase 2A1 (SULT2A1), SULT2A1 (gene 6822); experiment: LTEA_HepaRG_SULT2A1: Life Technologies and Expression Analysis (LTEA) Assay for sulfotransferase 2A1 (SULT2A1) using HepaRG (AID 2283531)
Outline: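 Differentiated human HepaRG cells in serum-free induction medium were exposed for 48 h to eight half-log concentrations (top 100 uM, 0.5% DMSO). SULT2A1 mRNA was measured by qRT-PCR, normalized to ACTB, GAPDH and POLR2A, and fitted bidirectionally against DMSO.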

[7] = read-out: Transforming Growth Factor (TGFA), TGFA (gene 7039); experiment: LTEA_HepaRG_TGFA: Life Technologies and Expression Analysis (LTEA) Assay for Transforming Growth Factor (TGFA) using HepaRG (AID 2283532)
Outline: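 HepaRG (human liver line), 48 h exposure, 8 conc. half-log down from 100 uM, 0.5% DMSO vehicle, duplicates; serum-free induction medium. TGFA mRNA by TaqMan qRT-PCR, ACTB/GAPDH/POLR2A normalization; gain/loss fit vs DMSO.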

[8] = read-out: Transforming Growth Factor (TGFB1), TGFB1 (gene 7040); experiment: LTEA_HepaRG_TGFB1: Life Technologies and Expression Analysis (LTEA) Assay for Transforming Growth Factor (TGFB1) Transporter using HepaRG (AID 2283533)
Outline: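 Differentiated human HepaRG cells in serum-free induction medium were exposed in duplicate for 48 h to eight concentrations (top 100 uM, half-log steps, 0.5% DMSO). TGFB1 mRNA was quantified by qRT-PCR, normalized to ACTB, GAPDH, POLR2A, and fitted bidirectionally against DMSO.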

[9] = read-out: TIMP1, TIMP1 (gene 7076); experiment: LTEA_HepaRG_TIMP1: Life Technologies and Expression Analysis (LTEA) Assay for TIMP1 using HepaRG (AID 2283534);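 also: TaqMan qRT-PCR signal normalized to ACTB GAPDH and POLR2A housekeeping genes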
Outline: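 Differentiated human HepaRG cells in serum-free induction medium were exposed 48 h to chemicals (8 half-log concentrations, top 100 uM, 0.5% DMSO). TIMP1 mRNA was quantified by TaqMan qRT-PCR, normalized to ACTB/GAPDH/POLR2A; bidirectional fit versus DMSO.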

[10] = read-out: Tumor necrosis factor receptor 1 (TNFRSF1A), TNFRSF1A (gene 7132); experiment: LTEA_HepaRG_TNFRSF1A: Life Technologies and Expression Analysis (LTEA) Assay for Tumor necrosis factor receptor 1 (TNFRSF1A) using HepaRG (AID 2283535)
Outline: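 Differentiated human HepaRG cells were exposed in duplicate for 48 h in serum-free induction medium to eight concentrations (top 100 uM, half-log steps, 0.5% DMSO). TNFRSF1A mRNA was quantified by qRT-PCR, normalized to ACTB, GAPDH and POLR2A, then fitted bidirectionally against DMSO.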

Measured: outcome

Nuclear factor erythroid 2-related factor 2 (Homo sapiens), sequence (Q16236 whole entry, looked up): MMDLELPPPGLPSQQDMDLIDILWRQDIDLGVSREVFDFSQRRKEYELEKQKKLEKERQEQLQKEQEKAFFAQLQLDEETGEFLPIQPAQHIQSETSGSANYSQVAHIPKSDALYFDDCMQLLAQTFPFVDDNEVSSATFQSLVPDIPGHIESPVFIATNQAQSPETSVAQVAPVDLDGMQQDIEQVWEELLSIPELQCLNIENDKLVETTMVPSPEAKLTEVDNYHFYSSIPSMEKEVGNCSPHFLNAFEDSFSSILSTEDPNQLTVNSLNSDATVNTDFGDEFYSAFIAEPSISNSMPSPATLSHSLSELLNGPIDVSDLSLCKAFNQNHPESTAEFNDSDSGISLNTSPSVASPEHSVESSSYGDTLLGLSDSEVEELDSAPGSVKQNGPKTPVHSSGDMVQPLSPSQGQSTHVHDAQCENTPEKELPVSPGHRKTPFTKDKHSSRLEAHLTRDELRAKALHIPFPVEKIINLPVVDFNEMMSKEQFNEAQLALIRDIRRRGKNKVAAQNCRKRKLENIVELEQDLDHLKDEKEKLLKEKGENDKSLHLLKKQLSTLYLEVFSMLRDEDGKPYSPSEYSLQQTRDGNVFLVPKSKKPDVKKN
Signal transducer and activator of transcription 3 (Homo sapiens), sequence (P40763 whole entry, looked up): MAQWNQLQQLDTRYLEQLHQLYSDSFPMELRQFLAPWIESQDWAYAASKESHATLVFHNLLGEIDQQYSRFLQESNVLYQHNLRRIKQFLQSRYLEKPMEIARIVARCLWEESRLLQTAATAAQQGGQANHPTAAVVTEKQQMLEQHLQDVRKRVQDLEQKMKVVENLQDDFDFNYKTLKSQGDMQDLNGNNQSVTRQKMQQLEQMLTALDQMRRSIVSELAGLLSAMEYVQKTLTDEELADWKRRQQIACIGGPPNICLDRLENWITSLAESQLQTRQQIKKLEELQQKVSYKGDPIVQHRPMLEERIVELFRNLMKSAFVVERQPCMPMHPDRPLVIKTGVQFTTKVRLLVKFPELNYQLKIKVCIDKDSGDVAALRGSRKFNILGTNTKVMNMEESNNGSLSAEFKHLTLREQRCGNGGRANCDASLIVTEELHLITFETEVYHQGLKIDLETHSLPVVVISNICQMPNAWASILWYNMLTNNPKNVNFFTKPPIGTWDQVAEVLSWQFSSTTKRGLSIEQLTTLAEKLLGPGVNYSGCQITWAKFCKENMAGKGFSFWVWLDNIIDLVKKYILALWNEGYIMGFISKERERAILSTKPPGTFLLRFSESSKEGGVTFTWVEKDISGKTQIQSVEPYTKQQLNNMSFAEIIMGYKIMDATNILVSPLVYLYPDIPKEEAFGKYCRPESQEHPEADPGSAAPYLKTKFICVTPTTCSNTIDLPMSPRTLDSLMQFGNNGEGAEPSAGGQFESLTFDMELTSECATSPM

Nc1ccc(C(=O)O)cc1
inactive: all assays above

Cc1ccc([N+](=O)[O-])cc1N
inactive: all assays above

C1CNCCN1
inactive: all assays above
